Bioassay records: PubChem BioAssay, National Center for Advancing Translational Sciences (NCATS)
In the library only some 2.4% were active in any assay of this set; here they are far more common.
D2 PAM-1 = Beta-Arrestin HTS for Positive Allosteric Modulators of the Human D2 Dopamine Receptor: Potentiators; D(2) dopamine receptor (Homo sapiens), P14416; DiscoveRx D2 beta-arrestin cells, luminescence, 90 min; 100% = 57 uM dopamine signal; potentiation, % (concentration not given with the values); 0.23% of 360,000 active; AID 624464, 2012; in the data active = potentiation above about 50%; inconclusive = mostly about 30% to 49%
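PathHunter beta-arrestin assay in DiscoveRx D2 cells. Compounds were added with an EC20 of dopamine (50 nM final) for 90 min at 37 deg C. Luminescence was read 1 h after detection reagent, with 57 uM dopamine as the EC100 control.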
D2 antag = HTS Assay for Allosteric Antagonists of the Human D2 Dopamine Receptor: Primary Screen for Antagonists | 2% of 340,000 active | HEK293 TREx D2 cells, calcium flux, dopamine EC80 | inhibition, % at 10 µM; in the data active = inhibition above about 30%; inactive = below that, where a call was filed; note: 0% is about no effect
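Calcium flux kinetic readout in an inducible HEK293 TREx D2 line plated overnight at 30 C. After 180 s compound exposure, an EC80 dopamine challenge follows with another 180 s kinetic read to detect antagonism.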
D2 ag-1 = Beta-Arrestin HTS for Positive Allosteric Modulators of the Human D2 Dopamine Receptor: Agonists; DiscoveRx PathHunter D2 beta-arrestin, luminescence, 90 min; 100% = 57 uM dopamine signal; D(2) dopamine receptor (Homo sapiens), P14416; activation, % (test concentration not listed); AID 624465, 2012; 0.084% of 360,000 active; in the data active = activation above about 40%; inconclusive = between about 15% and that limit
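DiscoveRx PathHunter D2 beta-arrestin cells (2,100/well) attached overnight, then compound-stimulated 90 min at 37 C in HBSS/10 mM HEPES/0.1% Tween-20 buffer; beta-galactosidase complementation read by luminescence after 1 h at ambient temperature. Dopamine 57 uM final (EC100) as control.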
D2 PAM-2 = HTS Assay for Positive Allosteric Modulators of the Human D2 Dopamine Receptor: Primary Screen for Potentiators; D(2) dopamine receptor (Homo sapiens), P14416; HEK293 T-REx D2, calcium flux, EC20 dopamine potentiation; 0.34% of 340,000 active; potentiation, % at 10 µM;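 active = potentiation over 3 SD above the plate norm, cut at about 30% in these data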; note: 0% is about no effect
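Calcium flux readout, no-wash dye, 1 read/s. Inducible HEK293 Trex D2 line, overnight 30 C. Compound alone 180 s (agonist flags), then EC20 dopamine, another 180 s to score potentiation.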
D2 ag-2 = HTS Assay for Allosteric Agonists of the Human D2 Dopamine Receptor: Primary Screen for Agonists; 0.53% of 340,000 active; activation, % at 2 µM; HEK293 T-REx D2 cells, calcium flux agonist mode; D(2) dopamine receptor (Homo sapiens), P14416; AID 485358, 2010;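 active = activation over 3 SD above normal in the single-dose calcium agonist read, cut at about 30% in these data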; note: 0% is about no effect
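HEK293 Trex D2 cells, tetracycline-induced, o/n 30 C 5% CO2; no-wash Ca dye, RT 30–90 min; 10-cycle baseline, 23 nl cpd added, kinetic Ca read 180 s; agonist hits = positive Ca response.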
D3 arrestin ag = qHTS of D3 Dopamine Receptor Agonist: D3 Dopamine Receptor B-arrestin Agonist Confirmatory Assay; 4% of 2,300 active; DiscoveRx D3 beta-arrestin cells, luminescence, 90 min; Potency, µM (series often up to 76.9 µM), inactives show at the top dose activation, most hits filed as activators; shares compounds with D2 ag-2;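 note: potency is the fitted concentration of half-maximal effect; 100% = dopamine control response; nearly all actives have a fitted effect of over 70% in size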
Target sequence (P35462 whole entry, looked up): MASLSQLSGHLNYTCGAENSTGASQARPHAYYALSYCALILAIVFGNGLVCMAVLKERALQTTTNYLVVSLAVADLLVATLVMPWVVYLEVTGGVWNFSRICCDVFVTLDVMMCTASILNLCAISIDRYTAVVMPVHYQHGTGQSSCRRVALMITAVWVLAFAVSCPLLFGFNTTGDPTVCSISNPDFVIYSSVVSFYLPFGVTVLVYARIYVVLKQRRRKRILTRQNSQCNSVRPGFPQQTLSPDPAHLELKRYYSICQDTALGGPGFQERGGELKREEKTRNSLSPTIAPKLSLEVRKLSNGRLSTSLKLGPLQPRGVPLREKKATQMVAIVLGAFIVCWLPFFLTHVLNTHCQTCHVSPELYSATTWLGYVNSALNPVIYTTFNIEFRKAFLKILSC
D2 ag-3 = qHTS of D3 Dopamine Receptor Agonist: D2 Dopamine Receptor B-arrestin Agonist Counterscreen; shares compounds with D2 ag-2; DiscoveRx PathHunter D2 beta-arrestin, luminescence, 90 min; response scale: percent relative to full dopamine signal; Potency, µM (doses to about 76.9 µM), for the others: at the highest dose activation, usual class: activators; 5.9% of 2,300 active; AID 720507, 2013; note: potency is the fitted concentration of half-maximal effect; % of control where 0% means no effect; nearly all actives have a fitted effect of over 70% in size
Numbers without * were called inactive; ? = inconclusive; nt = no result shown; ! = not active in a repeat. Unless noted, calls come from the whole dose curve; as a rule, active = well fitted activation curve with a large enough effect; inconclusive = small, poorly fitted or top-dose-only effect; inactive = flat fitted curve, though single readings scatter.

SMILES	D2 PAM-1	D2 antag	D2 ag-1	D2 PAM-2	D2 ag-2	D3 arrestin ag	D2 ag-3
Cc1csc(SCC(=O)Nc2ccccc2C)n1	-23	7	-4	17	0	nt	nt
Cc1ccc(Cn2ccnc2SCC(=O)NCc2ccc(F)cc2)cc1	nt	nt	nt	-5	-1	nt	nt
c1ccc(CNCC2COc3ccccc3O2)cc1 (stereo not given)	-27	62*	1	-25	64*	17%	11%
Cc1ccc(CNC(=O)CCS(=O)(=O)c2ccc3c(c2)oc(=O)n3C)cc1	4	30*	2	7	-1	nt	nt
c1cnc(N2CCN(Cc3ccc4c(c3)OCO4)CC2)nc1	62*!	89*	41*!	-26	80*	?	0.05µM*
O=C1C(=Cc2ccncc2)CCCc2ccccc21	-10	nt	-4	nt	nt	nt	nt
COc1ccc2nc(/N=C(\N)NC(=O)C(C)(C)C)nc(C)c2c1	-34	35*	-1	-9	1	-7%	1%
Cc1cccc(CCNC(=O)C2CCCN(c3ncnc4c3nc3n4CCCCC3)C2)c1 (stereo not given)	-5	6	-1	0	0	nt	nt
O=C(NC1(C(F)(F)F)NC(=O)N(c2ccccc2)C1=O)c1cccs1 (stereo not given)	-12	30	-5	-6	0	9%	-4%
C/C=C/c1cc(CN2CCN(c3ccccc3)CC2)c(O)c(OC)c1	3	nt	5	-33	nt	-5%	6%
CC(C)CNC(=O)CN(C1CCCCC1)S(=O)(=O)c1ccccc1	-2	25	-3	-8	0	-7%	-2%
COc1cccc(C(=O)Nc2ccc3nc(SCc4ccc(C)cc4)sc3c2)c1	nt	nt	nt	-2	4	nt	nt
O=[N+]([O-])c1cccc(CN2CCN(c3ncccn3)CC2)c1	8	29	?	-17	75*	9%	?
O=[N+]([O-])c1cc(Cl)ccc1NCCNc1ncc(C(F)(F)F)cc1Cl	8	36*	-6	-11	0	nt	nt
O=C1CCc2cc(S(=O)(=O)NC(C(=O)Nc3ccc(F)cc3)c3ccccc3)ccc2N1 (stereo not given)	nt	nt	nt	-4	0	nt	nt
CCSc1nnc(NC(=O)c2cnccn2)s1	-1	12	0	-2	0	nt	nt
Cc1sc2nc(CSC(C)C(=O)Nc3ccc(C#N)cc3)[nH]c(=O)c2c1C (stereo not given)	-13	-5	-5	0	0	nt	nt
COc1cccc(S(=O)(=O)NC2CCN(C#N)C2)c1 (stereo not given)	nt	1	nt	5	0	-6%	-2%
Nc1ccc(C(=O)OCc2nc3ccccc3s2)cc1	-3	nt	-2	nt	nt	nt	nt
Cc1nc2ccc(-c3nc4ccccc4o3)cc2[nH]1	0	-10	-1	-2	1	nt	nt
O=C(/C=C/c1ccccc1)NCC(=O)N/N=C/c1cccs1	-4	3	-3	-19	43*	-9%	-1%
CCOC(=O)N1CCC(NCCNC(=O)c2ccccc2Cl)CC1	-1	56*	2	3	0	-14%	12%
CCN(CC)S(=O)(=O)c1cccc(C(=O)N/N=C2\CCCC(=O)C2)c1	-9	17	-7	-3	4	nt	nt
COc1ccccc1/C=N/NC(=O)c1ccc(NC(=O)c2ccccc2Br)cc1	2	0	2	-19	63*	12%	0%
COCCn1nnnc1CN1CCN(c2cccc(C(F)(F)F)c2)CC1	2	19	-1	5	0	nt	nt
SMILES	D2 PAM-1	D2 antag	D2 ag-1	D2 PAM-2	D2 ag-2	D3 arrestin ag	D2 ag-3
Cc1nnc(NC(=O)CSc2ccc3nnc(-c4cccnc4)n3n2)s1	nt	-16	nt	-8	0	nt	nt
CC(C)c1nnc(NC(=O)c2cc3cc(Br)ccc3oc2=O)s1	-4	-3	6	-6	2	-1%	0%
COc1ccc(C2CC(=O)C=C(O)C2)cc1 (stereo not given)	-14	-9	-1	-16	53*	-4%	-3%
COc1ccc(Cl)cc1NC(=O)CNC(c1ccccc1)c1ccccc1	-5	-6	-2	-2	1	nt	nt
Cc1cc(NC(=O)CSCC(=O)Nc2cc(Cl)ccc2N2CCN(C)CC2)no1	-11	4	-3	4	1	0%	0%
CN1CCN(C(=O)c2c(O)c3cccc4c3n(c2=O)CC4)CC1	-2	5	-3	-4	0	nt	nt
O=C(Nc1cccc(C(=O)N2CCOCC2)c1)c1ccc([N+](=O)[O-])cc1	2	-1	0	-4	39*	?	3%
CCC(=O)NC(C)C(c1cccs1)N1CCN(Cc2ccccc2)CC1 (stereo not given)	-11	2	-4	-15	45*	-12%	4%
COC(=O)c1ccc(NC(=O)CN2CCN(c3ccccn3)CC2)cc1	13	68*	46*	-22	64*	-3%	?
c1ccc2c(CC3=NCCN3)cccc2c1	-20	-5	-4	22	14	nt	nt
COc1ccc(N2CCN(C(=O)CCNS(=O)(=O)c3ccccc3)CC2)cc1	-4	7	2	-8	0	nt	nt
CCNS(=O)(=O)c1ccc(CCC(=O)N2CCC(C)CC2)cc1	0	7	-3	10	1	nt	nt
COc1ccc(OC)c(CN2CCN(C(=O)c3ccco3)CC2)c1	2	83*	?	-19	83*	-1%	19%
CCN(CC)CC(O)CN1c2ccccc2Sc2ccccc21 (stereo not given)	-37	-23	7	-22	-1	nt	nt
Cc1cccc(C(=O)Nc2nc(-c3nnn(-c4cc(C)ccc4C)c3C)ns2)c1	nt	nt	nt	-1	1	nt	nt
O=S(=O)(c1cc(Cl)ccc1Cl)N1CCc2ccccc21	2	37*	-1	-17	61*	-5%	4%
